# Where “and” joins values, the source holds several entries; their conditions need not be identical. Identical values can stand only once. Results filed as inconclusive are left out. The source holds several records for some structures; these can differ, active in one and inactive in another. Calls of active or inactive are those of the source. Rule for the calls, unless noted: active = hit-call score of the fitted dose curve at least 0.9, where 1 is the maximum; inactive = score below 0.9.
# How the values were obtained:
# [1] = read-out: Macrophage colony-stimulating factor (MCSF), CSF1 (gene 1435); test: BSK_IMphg_MCSF: BioMAP Diversity Plus: IMphg Assay for Macrophage colony-stimulating factor (MCSF) Biomarker Activity (AID 2284293); settings: primary human endothelial cells with macrophages
# In short: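 Co-culture of human venular endothelial cells and macrophages, 24 hours of chemical exposure. M-CSF quantified by ELISA, with parallel SRB total-protein staining for cytotoxicity; activity fitted relative to DMSO.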
# [2] = read-out: Interleukin-10 (IL10), IL10 (gene 3586); test: BSK_IMphg_IL10: BioMAP Diversity Plus: IMphg Assay for Interleukin-10 (IL10) Biomarker Activity (AID 2284294); settings: primary human endothelial cells with macrophages
# In short: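 Human venular endothelial cells cocultured with macrophages, dosed 24 h; IL-10 measured by ELISA, activity relative to DMSO. Cytotoxicity assessed in parallel cultures by sulforhodamine B total-protein staining.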
# [3] = BSK_IMphg_SRB.Mphg: Macrophage Viability Assessment in the BioMAP Diversity Plus: IMphg Assay (AID 2284295); settings: primary human endothelial cells with macrophages
# In short: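 Venular endothelial cells co-cultured with macrophages, read 24 h after dosing. Total protein measured by 0.1% SRB staining after 10% TCA fixation, absorbance at 560 nm. Fitted in positive direction against DMSO baseline.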
# [4] = read-out: Thrombomodulin, THBD (gene 7056); test: BSK_LPS_Thrombomodulin: BioMAP Diversity Plus: LPS Assay for Thrombomodulin Biomarker Activity (AID 2284296); settings: primary human HUVEC with PBMC
# In short: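 Human umbilical vein endothelial cells co-cultured with PBMC and stimulated with LPS; cell-surface thrombomodulin measured by ELISA 24 hours after compound. Gain or loss versus DMSO; cytotoxicity checked by SRB staining in parallel cultures.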
# [5] = read-out: CD69, CD69 (gene 969); test: BSK_LPS_CD69: BioMAP Diversity Plus: LPS Assay for CD69 Biomarker Activity (AID 2284303); settings: primary human HUVEC with PBMC
# In short: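 Human umbilical vein endothelial cells co-cultured with PBMC under LPS stimulation, chemical exposure 24 h; cell-surface CD69 measured by ELISA and fitted in the positive direction versus DMSO.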
# [6] = CCTE_Mundy_HCI_iCellGluta_NOG_NeuriteLength: CCTE's Neurite Outgrowth Assay in iCellGluta cells for Neurite Length, Mundy Lab (AID 2284318; active = hit-call score of the fitted dose curve at least 0.9, where 1 is the maximum)
# In short: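 Automated high-content imaging of betaIII-tubulin (Alexa Fluor-488) and Hoechst-stained cells gave neurite length, normalized to the DMSO baseline.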
# [7] = CCTE_Mundy_HCI_iCellGluta_NOG_NeuronCount: CCTE's Neurite Outgrowth Assay in iCellGluta cells for Neuron Count, Mundy Lab (AID 2284340; active = hit-call score of the fitted dose curve at least 0.9, where 1 is the maximum;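 note: cells fixed about 48 h after compound addition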)
# In short: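 Neuron count read by automated high-content imaging of Hoechst 33342 and betaIII-tubulin/Alexa Fluor-488 labelling in human iPSC glutamatergic neurons. Activity fitted relative to DMSO.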
# [8] = Tanguay_ZF_120hpf_MO24: Oregon State University Tanguay Lab 24 Hour Post-fertilization zebrafish Assay for Mortality (AID 2284389)
# In short: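 Dechorionated wild-type zebrafish embryos, 1 per well, statically exposed from 6 hpf at 28C, 0.64% DMSO final. Mortality scored as binary present/absent at 24 hpf by brightfield microscopy, relative to DMSO.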
# [9] = Tanguay_ZF_120hpf_CRAN: Oregon State University Tanguay Lab 120 Hour Post-fertilization zebrafish Assay for Craniofacial Malformation (AID 2284397)
# In short: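 Dechorionated Tropical 5D wild-type zebrafish embryos, one per well, were statically exposed from 6 to 120 hpf at 28C in 0.64% DMSO, with 5uM trimethyltin chloride as positive control. Craniofacial malformation was scored present/absent by brightfield microscopy, relative to DMSO.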
# [10] = Tanguay_ZF_120hpf_AXIS: Oregon State University Tanguay Lab 120 Hour Post-fertilization zebrafish Assay for Axial Malformation (AID 2284398)
# In short: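 Dechorionated 5D wild-type zebrafish embryos exposed statically, one per well, from 6 to 120 hpf at 28C, 0.64% DMSO. Axial malformation scored as present/absent by brightfield microscopy at 120 hpf; dead embryos not scored.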
# [11] = Tanguay_ZF_120hpf_MORT: Oregon State University Tanguay Lab 120 Hour Post-fertilization zebrafish Assay for Mortality (AID 2284399)
# In short: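 Dechorionated wild-type Tropical 5D zebrafish embryos, one per well from 6 hpf, static exposure to 120 hpf at 28C in sealed dark plates, 0.64% DMSO final. Mortality scored as binary by brightfield at 24 and 120 hpf.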
# [12] = Tanguay_ZF_120hpf_EDEM: Oregon State University Tanguay Lab 120 Hour Post-fertilization zebrafish Assay for Edema Malformation (AID 2284400)
# In short: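 Dechorionated Tropical 5D wild-type embryos, one per well, statically exposed from 6 to 120 hpf at 28C in 0.64% DMSO. Edema scored present/absent by brightfield microscopy at 120 hpf; dead embryos not scored; fit versus DMSO.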
# [13] = Tanguay_ZF_120hpf_ANY: Oregon State University Tanguay Lab 120 Hour Post-fertilization zebrafish Assay for Any Mortality and Malformation (AID 2284404)
# In short: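 Dechorionated Tropical 5D wild-type embryos, one per well from 6 hpf, static exposure in sealed, dark plates at 28C until 120 hpf, 0.64% DMSO final. Brightfield scoring of mortality and malformations as binary presence/absence, pooling 13 morphology endpoints.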
# [14] = CCTE_Padilla_ZF_Score.Craniofacial: CCTE's 144 Hour Post-fertilization zebrafish Assay Score for Craniofacial Malformation, Padilla Lab (AID 2284405)
# In short: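 Wild-type zebrafish embryos (with chorions), one per well in 10% Hanks', were dosed at 6–8 hpf in sealed plates and kept at 26C. They were rinsed at 5 dpf. At 6 dpf two blinded assessors scored craniofacial malformations by brightfield stereomicroscopy.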
# [15] = system: IYD (gene 389434); test: CCTE_GLTED_hIYD: CCTE's human Iodotyrosine Deiodinase (xIYD) Inhibition Assay, Great Lakes Toxicology and Ecology Division (GLTED) Lab (AID 2284317; active = hit-call score of the fitted dose curve at least 0.9, where 1 is the maximum;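 note: cell-free human IYD enzyme made in baculovirus insect cells; iodide freed from monoiodotyrosine measured by cerium arsenite color change at 420 nm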)
# In short: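 hIYD: baculovirus-expressed human IYD deiodinated monoiodotyrosine for 3 h with test chemical; free iodide was measured by Sandell-Kolthoff absorbance at 420 nm and normalized to MNT and DMSO/NaOH controls.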
# [16] = system: TTR (gene 7276); test: CCTE_GLTED_hTTR_0.5uM: CCTE's human Transthyretin (hTTR) Inhibition Assay, with 0.5uM TTR, Great Lakes Toxicology and Ecology Division (GLTED) Lab (AID 2284320)
# In short: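 Cell-free displacement assay in which human TTR at 0.5 uM was incubated with test chemical for 2 h. Displacement of the ANSA probe was read by fluorescence at 380 nm excitation/475 nm emission. Loss of signal was fitted in the positive direction versus DMSO.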
# [17] = system: SERPINA7 (gene 6906); test: CCTE_GLTED_hTBG: CCTE's human Thyroxine-binding Globulin (TBG) Inhibition Assay, Great Lakes Toxicology and Ecology Division (GLTED) Lab (AID 2284343; active = hit-call score of the fitted dose curve at least 0.9, where 1 is the maximum;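 note: active chemicals lower fluorescence versus DMSO baseline by displacing probe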)
# In short: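 Human TBG incubated 2 h with test chemical; displacement of ANSA probe read by fluorescence, 380 nm excitation/475 nm emission. Loss of signal relative to DMSO.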
compound,measurement,setting,value
OCCCCC(F)(F)C(F)(F)C(F)(F)C(F)(F)F,outcome,[1],inactive
same,outcome,[2],inactive
same,outcome,[3],inactive
same,outcome,[4],inactive
same,outcome,[5],inactive
same,outcome,[6],inactive
same,outcome,[7],inactive
same,outcome,[8],inactive
same,outcome,[9],inactive
same,outcome,[10],inactive
same,outcome,[11],inactive
same,outcome,[12],inactive
same,outcome,[13],inactive
same,AC50,[14],39.4 µM (active)
O=S(=O)(Cl)C(F)(F)C(F)(F)C(F)(F)C(F)(F)C(F)(F)C(F)(F)C(F)(F)C(F)(F)F,outcome,[1],inactive
same,AC50,[2],54.1 µM (active)
same,outcome,[2],inactive
same,outcome,[3],inactive
same,outcome,[4],inactive
same,outcome,[5],inactive
same,AC50,[15],100 µM (active)
same,AC50,[16],0.234 µM (active)
same,outcome,[8],inactive
same,outcome,[9],inactive
same,outcome,[10],inactive
same,outcome,[11],inactive
same,outcome,[12],inactive
same,outcome,[13],inactive
same,outcome,[14],inactive
O=C(O)CCC(F)(F)C(F)(F)C(F)(F)F,outcome,[1],inactive
same,outcome,[2],inactive
same,outcome,[3],inactive
same,outcome,[4],inactive
same,outcome,[5],inactive
same,outcome,[6],inactive
same,AC50,[16],17.6 µM (active)
same,outcome,[7],inactive
same,outcome,[8],inactive
same,outcome,[9],inactive
same,outcome,[10],inactive
same,outcome,[11],inactive
same,outcome,[12],inactive
same,outcome,[13],inactive
same,outcome,[14],inactive
NS(=O)(=O)C(F)(F)C(F)(F)C(F)(F)C(F)(F)C(F)(F)C(F)(F)F,AC50,[1],4.34 µM (active)
same,outcome,[1],inactive
same,AC50,[2],28.1 µM (active) and 22.7 µM (active)
same,outcome,[3],inactive
same,outcome,[4],inactive
same,AC50,[5],26 µM (active) and 22.3 µM (active)
same,AC50,[16],0.329 µM (active)
same,outcome,[8],inactive
same,outcome,[9],inactive
same,outcome,[10],inactive
same,AC50,[11],11.1 µM (active)
same,outcome,[12],inactive
same,AC50,[13],10.6 µM (active)
same,AC50,[14],2.66 µM (active)
O=S(=O)(O)CCC(F)(F)C(F)(F)C(F)(F)C(F)(F)F,outcome,[1],inactive
same,outcome,[2],inactive
same,outcome,[3],inactive
same,outcome,[4],inactive
same,outcome,[5],inactive
same,AC50,[16],2.1 µM (active)
same,outcome,[8],inactive
same,outcome,[9],inactive
same,outcome,[10],inactive
same,outcome,[11],inactive
same,outcome,[12],inactive
same,outcome,[13],inactive
same,outcome,[14],inactive
O=S(=O)(O)CCC(F)(F)C(F)(F)C(F)(F)C(F)(F)C(F)(F)C(F)(F)C(F)(F)C(F)(F)F,outcome,[1],inactive
same,AC50,[2],30 µM (active)
same,outcome,[3],inactive
same,AC50,[4],8.71 µM (active)
same,outcome,[4],inactive
same,outcome,[5],inactive
same,AC50,[16],8.98 µM (active)
same,outcome,[7],inactive
same,outcome,[8],inactive
same,AC50,[9],89.2 µM (active)
same,outcome,[10],inactive
same,AC50,[11],64.2 µM (active)
same,outcome,[12],inactive
same,AC50,[13],74.4 µM (active)
same,outcome,[14],inactive
O=C(F)C1(F)C(F)(F)C(F)(F)C(F)(F)C(F)(F)C1(F)F,outcome,[1],inactive
same,outcome,[2],inactive
same,outcome,[3],inactive
same,outcome,[4],inactive
same,outcome,[5],inactive
same,outcome,[6],inactive
same,AC50,[16],32.9 µM (active)
same,outcome,[7],inactive
same,outcome,[8],inactive
same,outcome,[9],inactive
same,outcome,[10],inactive
same,outcome,[11],inactive
same,outcome,[12],inactive
same,outcome,[13],inactive
same,outcome,[14],inactive
O=C(O)C(F)(F)C(F)(F)C(F)(F)OC(F)(C(F)(F)F)C(F)(F)F,outcome,[1],inactive
same,outcome,[2],inactive
same,outcome,[3],inactive
same,outcome,[4],inactive
same,outcome,[5],inactive
same,AC50,[16],0.321 µM (active)
same,outcome,[7],inactive
same,outcome,[8],inactive
same,outcome,[9],inactive
same,outcome,[10],inactive
same,outcome,[11],inactive
same,outcome,[12],inactive
same,outcome,[13],inactive
same,outcome,[14],inactive
NC(O)(C(F)(F)F)C(F)(F)F,outcome,[1],inactive
same,outcome,[2],inactive
same,outcome,[3],inactive
same,outcome,[4],inactive
same,AC50,[5],1.45 µM (active)
same,outcome,[5],inactive
same,outcome,[6],inactive
same,outcome,[7],inactive
same,outcome,[8],inactive
same,outcome,[9],inactive
same,outcome,[10],inactive
same,outcome,[11],inactive
same,outcome,[12],inactive
same,outcome,[13],inactive
same,outcome,[14],inactive
O=C(Cl)C(F)(F)C(F)(F)C(F)(F)C(F)(F)C(F)(F)C(F)(F)F,outcome,[1],inactive
same,AC50,[2],7.98 µM (active) and 7.26 µM (active)
same,outcome,[2],inactive
same,outcome,[3],inactive
same,outcome,[4],inactive
same,outcome,[5],inactive
same,AC50,[16],0.685 µM (active)
same,outcome,[14],inactive
O=C(O)C(F)(F)OC(F)(F)C(F)(F)OC(F)(F)C(F)(F)OC(F)(F)F,outcome,[1],inactive
same,outcome,[2],inactive
same,outcome,[3],inactive
same,outcome,[4],inactive
same,outcome,[5],inactive
same,AC50,[16],0.23 µM (active)
same,AC50,[17],18.6 µM (active)
same,outcome,[14],inactive

# Reference: PubChem BioAssay (EPA / NIEHS)
